HepG2 viability: HepG2 cytotoxicity, counter-screen for TGF-b inhibitors; actives 0.76% (n = 410,000); AID 588856; HepG2 CAGA-GFP viability, ATP luminescence, 18 h; Potency, µM (titrated, usually from 46.1 µM), for inactives: at the top dose activity change, negative = cytotoxicity, usual class: cytotoxic; also: potency is read from the fitted curve at half-maximal effect
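HepG2 CAGA-GFP cells (1000/well, DMEM with 1% FBS) received compound, then TGF-beta at 500 pg/mL final, and were incubated 18 hours at 37 degrees C. Viability was read by CellTiter-Glo luminescence. Media-only wells were set as complete cell-killing and DMSO as no toxicity.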
TDP1 cell CPT: growth inhibition of DT40 Tdp1-/-;hTDP1 cells with camptothecin (screen for TDP1 inhibitors); actives 12% (n = 420,000); chicken DT40 Tdp1-/-;hTDP1 cells + 20 nM CPT, ATP luminescence, 48 h; Potency, µM (highest dose often 46.2 µM), for the others: at the top dose activity change, negative = growth inhibition, most hits filed as inhibitors; AID 686979; also: potency is read from the fitted curve at half-maximal effect; % is scaled to controls: 0 for no effect and ±100 for the full control effect; nearly all actives have a fitted effect of over 55% in size
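Chicken DT40 Tdp1-/- cells stably complemented with human TDP1 were seeded at 400 cells/well in medium containing 20 nM camptothecin, exposed to pin-transferred compounds, and grown at 37 °C for at least 48 hr. Viability was read as ATP luminescence.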
IL-1B inflam inh: inflammasome signaling inhibition, IL-1 beta readout | actives 4.7% (n = 360,000) | activity change, % at 57.5 µM | THP-1 LPS/ATP IL-1B secretion, AlphaLISA, 16 h; stronger effect = lower value; in the data active = activity change below about -50%; inconclusive = mostly about -30% to -49%; also: % is scaled to controls: 0 for no effect and ±100 for the full control effect
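Secreted IL-1B measured by AlphaLISA bead assay after 16 h compound exposure of THP-1 cells; compounds (final up to 57.5 uM) added 1 h before LPS (250 ng/mL) and ATP (1.25 mM) stimulation; lower signal means less secretion.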
S-ASM inh: inhibitors of human secretory acid sphingomyelinase; placental ASM, HMU-PC fluorogenic substrate, 60 min; P17405; actives 0.006% (n = 340,000); Potency, µM (doses to about 57.5 µM), inactives show at the highest dose activity change, negative = inhibition, hits mostly inhibitors; also: potency is read from the fitted curve at half-maximal effect
Target sequence (P17405 47-631 limits assumed): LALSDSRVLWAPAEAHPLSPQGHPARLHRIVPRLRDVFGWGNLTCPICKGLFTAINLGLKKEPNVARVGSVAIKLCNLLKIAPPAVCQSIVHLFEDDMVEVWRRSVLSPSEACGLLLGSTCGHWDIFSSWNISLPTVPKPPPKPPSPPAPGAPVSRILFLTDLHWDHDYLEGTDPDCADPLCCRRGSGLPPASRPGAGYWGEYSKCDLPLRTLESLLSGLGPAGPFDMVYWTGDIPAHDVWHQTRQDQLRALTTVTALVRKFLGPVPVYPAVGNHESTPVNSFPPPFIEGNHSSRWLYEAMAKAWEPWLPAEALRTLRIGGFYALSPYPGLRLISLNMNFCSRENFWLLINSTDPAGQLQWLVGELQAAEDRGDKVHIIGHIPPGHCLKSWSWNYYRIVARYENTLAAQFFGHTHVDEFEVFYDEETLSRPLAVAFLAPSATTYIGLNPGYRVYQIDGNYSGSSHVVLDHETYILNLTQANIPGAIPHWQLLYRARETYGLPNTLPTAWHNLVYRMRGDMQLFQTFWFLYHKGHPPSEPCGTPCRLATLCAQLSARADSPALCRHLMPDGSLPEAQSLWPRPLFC
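Fluorescence read-out (Ex 386 nm, Em 447 nm) after stopping the reaction at pH 10. Enzyme: ASM from human placenta; substrate HMU-PC0, 9 uM final; 60 min, 37 °C. Compound preincubation 10 min, ambient temperature.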
DT40 TDP1 no CPT: qHTS for Inhibitors of human tyrosyl-DNA phosphodiesterase 1 (TDP1): qHTS in cells in absence of CPT. DT40 Tdp1-/- hTDP1 cells, no CPT, ATP luminescence, 48 h. Potency, µM (top dose mostly 46.2 µM), for the others: at the highest dose activity change, negative = growth inhibition, most hits filed as inhibitors. actives 15% (n = 420,000). AID 686978, 2013; also: potency is read from the fitted curve at half-maximal effect; % is scaled to controls: 0 for no effect and ±100 for the full control effect; nearly all actives have a fitted effect of over 55% in size
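A cellular qHTS used chicken DT40 cells lacking endogenous Tdp1 but carrying stably transfected human TDP1. Compounds were applied without camptothecin, and cell growth kinetics were judged by ATP-dependent luminescence after ≥48 hr.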
TGFb inhibitor: TGF-b pathway inhibition. HepG2 CAGA-GFP TGF-b/SMAD3 reporter, GFP fluorescence, 18 h; TGF-beta stimulated, 500 pg/mL final. actives 1.2% (n = 410,000). Potency, µM (doses to about 46.1 µM), for inactives: at the highest dose activity, negative = inhibition, actives largely listed as inhibitors. AID 588855; also: potency is read from the fitted curve at half-maximal effect; % is scaled to controls: 0 for no effect and ±100 for the full control effect; nearly all actives have a fitted effect of over 65% in size
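Cell-based qHTS in HEPG2 carrying a CAGA-GFP Smad reporter; compounds added before 500 pg/mL final TGF-beta, 18 h incubation at 37 degrees C, GFP fluorescence quantified per cell by imaging cytometry.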
* marks the source's active call; other numbers are inactive results; ? = inconclusive; · = no result shown; [ ] = another dose, or the depositor's remark. Most compounds without a hit are left out; they make up all but 19% or so of the library. Unless noted, calls follow the shape of the dose curve; as a rule, active = well fitted curve in the direction sought with a large enough effect; inconclusive = small, poorly fitted or top-dose-only effect, or another doubt; inactive = no such curve, though single readings can be large; an effect the other way counts as inactive or inconclusive.

SMILES | HepG2 viability | TDP1 cell CPT | IL-1B inflam inh | S-ASM inh | DT40 TDP1 no CPT | TGFb inhibitor
CC(=O)N1N=C(c2ccc(C)o2)CC1c1ccc(Br)cc1 (configuration not stated) | -10% | ? | -21 | 3% | -17% | -2%
COCc1c(C(=O)N(C)Cc2ccccc2N2CCCC2)oc2ccccc12 | 0% | ? | -16 | -2% | 23µM* | -11%
CS(=O)(=O)c1ccc(Cl)c(NC(=O)COC(=O)c2ccc(-n3cnnn3)cc2)c1 | -3% | -1% | 7 | 4% | -13% | -18%
COCCCNC(=O)c1ccc(Cn2c(=O)c3ccccc3n(CC(=O)Nc3c(C)cccc3C)c2=O)cc1 | -13% | ? | · | · | -7% | -25%
CCOc1ccc(Cl)cc1-c1cc(C(=O)NCc2ccccc2)[nH]n1 | 0% | 12µM* | ? | · | ? | ?
Cc1onc(-c2ccccc2Cl)c1C(=O)Nc1nc2ccc(S(C)(=O)=O)cc2s1 | -48% | 8.2µM* | -2 | -9% | 9.2µM* | ?
COc1ccccc1NC(=O)c1cc(S(=O)(=O)NCc2ccccc2)ccc1F | -2% | ? | -1 | -3% | ? | ?
Cc1nc(SCC(=O)Nc2ccc(S(=O)(=O)N3CCOCC3)cc2)c2c(C)c(C)sc2n1 | -19% | 26µM* | ? | -15% | ? | ?
O=C(NC(=S)N1CCCCC1c1cccnc1)c1ccc(F)cc1 (configuration not stated) | 3% | -2% | -3 | 2% | 13% | -8%
O=C(Nc1ccc(Br)c(C(F)(F)F)c1)c1ccccc1 | -49% | 21µM* | 0 | -7% | 23µM* | ?
Cc1noc(C)c1Cn1c(C)c(C(=O)NCc2ccc3c(c2)OCCO3)sc1=O | 0% | 8.2µM* | 30 | · | 16µM* | 7%
CCN(C(=S)Nc1cc(S(=O)(=O)N2CCOCC2)ccc1Cl)c1cccc2ccccc12 | -25% | 18µM* | 9 | 15% | ? | ?
O=C(Nc1ccc(N2CCOCC2)c(S(=O)(=O)Nc2ccc(Cl)cc2)c1)c1ccc(=O)[nH]n1 | -26% | -22% | -56* | -24% | -16% | -4%
Cc1ccc(S(=O)(=O)N2CCC(=O)N(C(COCc3cccc(C)c3)Cc3ccccc3)CC2)cc1 (configuration not stated) | -22% | ? | 6 | 4% | ? | -5%
N#C/C(=C(/O)CCl)c1nc2ccccc2[nH]1 | -31% | 2.6µM* | -95* | 38% | 5.2µM* | 10µM*
COCCCN1C(=O)C(CC(=O)NC(c2ccccc2)c2ccccc2)CC(C(=O)N2CCCCCC2)=C1C (configuration not stated) | · | ? | -1 | · | ? | ·
CC1(C(=O)NC2CCN(Cc3ccccc3)CC2)CCN1CCc1ccccc1 (configuration not stated) | -28% | 29µM* | -5 | · | ? | 2%
Cc1cc(NC(=O)c2ccccc2Cl)ccc1NC(=O)c1ccccc1 | 0% | 1% | · | · | -24% | -8%
CC(=O)Nc1ccc(C=C(C(C)=O)C(C)=O)cc1 | -20% | -24% | ? | 7% | ? | -1%
CCOC(=O)CN1C(=O)S/C(=C/c2ccc(N3CCCCC3)o2)C1=O | 6% | -22% | -1 | -1% | -12% | -6%
COc1ccc(-c2noc(CN(C)C(=O)c3ccc4c(c3)OCO4)n2)cc1OC | 2% | 6% | 27 | 0% | 9% | 2%
O=C(O)c1ccccc1NS(=O)(=O)c1cccc(-n2sc3ccccc3c2=O)c1 | -12% | 15µM* | -93* | 5% | 8.2µM* | -2%
CCNc1ncc2nc(-c3ccc(Cl)cc3)c(=O)n(C)c2n1 | · | -3% | · | · | 0% | ·
Cc1sc2ncnc(NCC(O)c3ccccc3)c2c1C (configuration not stated) | -11% | 7.3µM* | -26 | -2% | 4.6µM* | -32%
O=C(NCCCN1CCOCC1)c1cc(-c2ccc(Cl)s2)nc2ccccc12 | 0% | ? | -78* | 132% | ? | -15%
SMILES | HepG2 viability | TDP1 cell CPT | IL-1B inflam inh | S-ASM inh | DT40 TDP1 no CPT | TGFb inhibitor
COc1ccc(C(=N/O)/C(=N/O)c2ccc(OC)cc2)cc1 | 4% | -16% | -13 | -2% | -1% | 2%
COc1ccc2c(c1)NC(c1cccnc1)=NC(c1ccc(F)cc1)=N2 | 1% | 15µM* | · | · | 9.2µM* | 10%
CCCNC(=O)c1cc(C2CCCN(C(=O)c3ccc(OC)cc3)C2)on1 (configuration not stated) | -6% | -8% | -7 | · | -27% | 1%
Cc1noc(C)c1C(=O)N1CCCC(N2CCN(c3cccc(C(F)(F)F)c3)CC2)C1 (configuration not stated) | -7% | -17% | 16 | 0% | -20% | -2%
CC(C)[C@H](NS(=O)(=O)c1ccc2c(c1)OCCO2)C(=O)OCC(=O)Nc1cc(Cl)ccc1Cl | -30% | ? | 30 | -3% | 29µM* | -10%
COc1ccc(Cl)cc1-c1cc(C(=O)Nc2ccccc2)[nH]n1 | -38% | ? | -22 | · | ? | 3%
CCn1c(Nc2ccccc2Cl)nc2ccccc21 | -1% | -20% | -7 | 0% | -26% | 17%
COc1ccc(Cl)cc1NC(=O)C1CCCN(c2ncnc3c2nc2n3CCCCC2)C1 (configuration not stated) | -10% | 8.2µM* | 31 | -1% | 8.2µM* | 4%
COc1ccc(C(=O)/C=C/c2ccc(OC)c(COc3ccc(F)cc3)c2)cc1 | -27% | ? | -93* | 12% | ? | -17%
CCc1nn2c(=O)cc(COC(=O)c3cccc(NC(=O)c4ccccc4Cl)c3)nc2s1 | -4% | ? | · | · | ? | 0%
Cc1ccc(C)c(N2C(=O)CC(Cc3ccc(Br)cc3)C2=O)c1 (configuration not stated) | -3% | ? | 3 | -2% | ? | 15%
CC(Oc1ccccc1)C(=O)OCc1cc(=O)n2nc(C(C)C)sc2n1 (configuration not stated) | -21% | -22% | · | · | 0% | -17%
CCn1c2ccccc2c2cc(/C=N/O)ccc21 | -28% | ? | -12 | -11% | ? | ?
CC(=O)Nc1cccc(-c2cc(NC(C)=O)c3ncc(-c4ccc(F)cc4)n3c2)c1 | -8% | ? | 22 | · | 15µM* | -7%
CN(C)c1ccc(N=Nc2ccccc2C(=O)OCC(=O)Nc2ccccc2C(F)(F)F)cc1 | -18% | ? | -25 | -28% | 23µM* | -17%
CCCNC(=O)C1CCN(Cc2cc3ccccc3n2Cc2ccccc2)CC1 | -35% | ? | · | · | 18µM* | ?
COC(=O)NCC(c1ccc2c(c1)OCO2)N1CCN(c2ccccc2)CC1 (configuration not stated) | -5% | ? | 14 | 5% | -25% | -1%
